The values that follow come from PubChem BioAssay AID492994 (Johns Hopkins Ion Channel Center, 2010).

Each structure is given as a SMILES string. Entries with a potency or affinity are not part of this list. The source made the active and inactive calls.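 The calls were made as follows: active = TRPC4 ion channel inhibited over 30% at some tested dose, with a fitted dose response curve; inactive = no inhibition or no dose response curve.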

The experiment addresses Short transient receptor potential channel 4 (Mus musculus) (UniProt Q9QUQ5). The experiment is described as follows: TRPC4 inhibitor concentration-response, dose response, cell-based, HEK293 TRPC4/mu-opioid, DAMGO stimulus, Fluo-4 (AID 492994).

Chain of Short transient receptor potential channel 4 (Mus musculus) (Q9QUQ5 whole entry, looked up): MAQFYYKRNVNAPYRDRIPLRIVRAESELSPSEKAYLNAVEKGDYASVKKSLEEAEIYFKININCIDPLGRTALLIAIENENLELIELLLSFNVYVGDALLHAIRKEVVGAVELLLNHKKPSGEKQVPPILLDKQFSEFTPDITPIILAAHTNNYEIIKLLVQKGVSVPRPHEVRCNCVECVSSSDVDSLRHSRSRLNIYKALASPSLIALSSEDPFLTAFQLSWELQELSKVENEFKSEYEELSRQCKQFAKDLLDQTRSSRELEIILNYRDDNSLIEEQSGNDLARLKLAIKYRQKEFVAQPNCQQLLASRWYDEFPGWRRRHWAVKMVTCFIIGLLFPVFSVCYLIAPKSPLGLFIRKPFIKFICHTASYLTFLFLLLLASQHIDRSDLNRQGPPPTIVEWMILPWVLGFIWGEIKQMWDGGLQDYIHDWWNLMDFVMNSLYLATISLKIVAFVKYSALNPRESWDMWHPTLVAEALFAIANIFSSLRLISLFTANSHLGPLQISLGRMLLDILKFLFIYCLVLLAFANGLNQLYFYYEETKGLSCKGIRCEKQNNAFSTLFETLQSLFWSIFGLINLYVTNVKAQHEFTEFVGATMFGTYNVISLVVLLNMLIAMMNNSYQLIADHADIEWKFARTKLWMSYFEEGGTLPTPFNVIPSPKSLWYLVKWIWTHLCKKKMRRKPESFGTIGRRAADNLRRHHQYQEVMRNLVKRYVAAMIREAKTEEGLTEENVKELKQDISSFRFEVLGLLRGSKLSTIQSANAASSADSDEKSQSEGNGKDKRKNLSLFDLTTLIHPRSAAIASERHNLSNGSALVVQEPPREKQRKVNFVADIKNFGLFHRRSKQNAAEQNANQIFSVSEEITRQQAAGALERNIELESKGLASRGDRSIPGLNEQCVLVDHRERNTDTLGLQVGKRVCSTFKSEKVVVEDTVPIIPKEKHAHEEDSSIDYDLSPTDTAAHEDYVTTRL

Take `Cc1cc(N2CCNCC2)nc2ccccc12`: the outcome was inactive. Consider `Cc1cc(N2CCN(C)CC2)nc2ccccc12`, for which the result was inactive.
